The structures appear in SMILES notation. “And” between values parts separate entries of the source, which are not always exact repeats. Equal entries are not always repeated. Compounds without any hit were thinned out: in the full panel of roughly 83,000, 20% have a hit.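 A percent growth of 40 corresponds to 60% growth inhibition; 0 means no net growth; -100 means all cells died. Active threshold: below 10.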 Unmarked numbers belong to inactive results. The source made the active and inactive calls.

For the assay, the system named is MDA-MB-468 breast. Kind of assay: NCI-60 one-dose screen, 48 h (100 = growth as untreated, 0 = no growth, -100 = all killed). As to conditions: 10 µM unless noted.
For the compound `COc1ccc(OC)c(/C=C/c2nnc(Nc3ccc(Cl)cc3)o2)c1`, the growth was 66%.

On to `CN(C)c1ccc(/C=C2/C=C(c3ccccc3)OC2=O)cc1`, for which the growth is -8.42% (active).

`Cc1nn(-c2ccccc2)c2c1C(c1ccc([N+](=O)[O-])cc1)C(C#N)=C(N)O2` (stereo not given): the growth was 108%.

Regarding `C=C(C)[C@@H]1CC[C@]2(C(=O)OCCOCCOCC[P+](c3ccccc3)(c3ccccc3)c3ccccc3)CC[C@]3(C)[C@H](CC[C@@H]4[C@@]5(C)CC[C@H](OC(C)=O)C(C)(C)[C@@H]5CC[C@]43C)[C@@H]12`, the growth was -76.5% (active).

For `COC(=O)[C@@H]1CC[C@]2(C)[C@H](CC[C@@H]3O[C@@]32C)[C@@]1(C)CC(=O)c1ccoc1`, the growth is 95.7%.

Turning to `c1ccc2oc(-c3cnc4nonc4n3)cc2c1`, the growth was 98.9%.

For `CN1/C(=C/C=C/c2n(Cc3ccc4ccccc4c3)c(Cl)c(Cl)[n+]2Cc2ccc3ccccc3c2)Oc2ccccc21`, the growth was -56.7% (active).

As for `O=C1CCC(N2C(=O)c3cccc(NCCCC4CCN(CCNC(=O)c5cc6c(o5)C(=O)c5ccccc5C6=O)CC4)c3C2=O)C(=O)N1` (stereo not given), the growth was -73.9% (active).

With `OC(c1cccc(-n2ccc(C(F)(F)F)n2)c1)c1cnccc1NC1CCCCCC1` (stereo not given), the growth was -59.4% (active).

Regarding `COc1ccc(CN2CCCC(C(=O)c3ccc(C(F)(F)F)cc3)C2)c(O)c1` (stereo not given), the growth is 12.9%.

Take `CCN(CC)c1ccc(/C=N/NC(=O)c2ccc(S(N)(=O)=O)cc2)cc1`: the growth is 1.85% (active).

With `N#Cc1c(NC(=O)c2cccc(Br)c2)sc2c1CCCC2`, the growth was 59.3%.

For `CCNC(=O)N1CCc2cc(OC)c(OCCc3ccc(OC)cc3)cc2C1c1ccc([N+](=O)[O-])cc1C` (stereo not given), the growth is -5.05% (active).

As for `O=C(O)C(=Cc1c2ccccc2cc2ccccc12)C(=O)O`, the growth was 116%.

As to `COc1cc2c(Nc3ccc(Cl)c(Cl)c3F)ncnc2cc1OCC1C[C@@H]2CN(C)C[C@@H]2C1` (stereo not given in full), the growth was -86.1% (active) and -71.9% (active).

Consider `CCC(C)C(N)C(=O)NNc1n[nH]c(=S)n1N` (stereo not given), for which the growth was 104%.

As for `CCOC(=O)/C(=C\c1ccc2ccccc2c1)P(=O)(OCC)OCC`, the growth is -13.1% (active).

On to `CCN(CC)CCCC(C)Nc1c2ccc(Cl)cc2nc2ccc(OC)cc12` (stereo not given), for which the growth was -63.3% (active).

As for `CC1=C(O)C(=O)C(c2c(C)cc(C)c(Br)c2C)=C(O)C1=O`, the growth is 85.8%.

For `Cn1c(SCC(=O)c2ccco2)nc2ccccc2c1=O`, the growth is 5.9% (active).

As to `NCCSC(C[N+](=O)[O-])c1ccccc1Cl` (stereo not given), the growth is 10.2%.

For the compound `Cc1ccc2c(c1)C(C)Cc1c(ncnc1-n1cnc3ccccc31)N2C` (stereo not given), the growth was 30.8%.

With `COc1ccc(C2=Nn3c(nnc3-c3ccc(Cl)cc3N)SC2)cc1`, the growth is 100%.

On to `C=C(C)[C@@H]1CC[C@]2(C(=O)N[C@@H](Cc3ccccc3)C(=O)OC)CC[C@]3(C)[C@H](CC[C@@H]4[C@@]5(C)CCC(=O)C(C)(C)[C@@H]5CC[C@]43C)[C@@H]12`, for which the growth was 84.2%.

As to `O=C(OCc1ccc2c(Br)cc(Br)c(O)c2n1)N1CCN(C(=O)c2cc3ccccc3[nH]2)CC1`, the growth was 21.9%.

Regarding `O=C(Cn1cc(CN2C(=O)c3ccccc3S2(=O)=O)nn1)Nc1ccc([N+](=O)[O-])cc1Cl`, the growth is 103%.

Turning to `COc1cc(CCN=Cc2ccccc2O)c([N+](=O)[O-])cc1OC`, the growth was 113%.

Take `CC(=O)c1cc2c(N)c(C(=O)Nc3cccc4c3OCCO4)sc2nc1C`: the growth was 86.1%.

With `CN1CCN(C(=O)[C@]23CCC(C)(C)C[C@H]2C2=CC[C@@H]4[C@@]5(C)C/C(=C/c6cccnc6)C(=O)C(C)(C)[C@@H]5CC[C@@]4(C)[C@]2(C)CC3)CC1`, the growth is 34.3%.

Consider `C=CCNC(=O)c1ccc(OC)cc1`, for which the growth is 124%.

In the case of `CC(=O)NCC(=O)N1[C@@H]2CC[C@H]1c1ccc(Nc3ncc(C(F)(F)F)c(NC4CCC4)n3)cc12`, the growth is 72% [2.5 µM].

On to `Nc1ncnc2c1N=C(c1ccc(Cl)cc1)CC(c1cccc(Nc3ccnc4cc(Cl)ccc34)c1)N2` (stereo not given), for which the growth is 75%.

On to `O=S(=O)(NCCCNc1nccc(-c2c(-c3cccc(O)c3)nc3occn23)n1)c1ccc(F)cc1`, for which the growth was 100%.

`CN1CCN(C)c2cncc(Br)c2C1=O`: the growth was 106%.

As to `N=C(N)c1ccc(-c2ccc(-c3ccc(-c4cccs4)s3)s2)cc1`, the growth is 96.5%.

For the compound `CC(C)(C)c1ccc(Cn2c(-c3nonc3N)nc3ccccc32)cc1`, the growth is 47.6%.

As to `CC1(O)CC(c2nc(-c3ccc4ccc(-c5ccccc5)nc4c3)c3c(N)nccn23)C1` (stereo not given), the growth was 25%.

As for `O=C(c1ccncc1)N1N=C(c2ccc(Cl)cc2)C[C@H]1c1cn(-c2ccccc2)nc1-c1ccccc1`, the growth was 88.5%.

For `COc1c(F)cc(-n2c(C(=O)N3CC(F)C3)cc3cccnc32)cc1F`, the growth is 98.4%.

With `Cc1c(C(=O)OCCO)cc(-c2ccc(Cl)cc2)n1-c1ccc(Cl)cc1Cl`, the growth was 56.5%.

Source of the values: PubChem BioAssay (NCI).
